From PubChem BioAssay (NCATS)
Inconclusive results are not listed. Entries that show only a call come without a potency. Activity calls are given as the source filed them. Calls come from the whole dose curve; as a rule, active = well fitted cell-killing curve with a large enough effect; inconclusive = small, poorly fitted or top-dose-only effect; inactive = no such curve, though single readings can be large or run the other way.

Test: qHTS of pediatric cancer cell lines to identify multiple opportunities for drug repurposing: Primary screen for NB1643 cells (AID 1347099); note: nearly all actives have a fitted effect of over 50% in size
Conditions: NB1643 neuroblastoma viability, CellTiter-Glo luminescence, 48 h; series mostly up to 46 µM
How it was run: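 Readout: CellTiter-Glo luminescence, 48 h treatment. Controls DMSO (neutral) and bortezomib 2.3 µM final (positive). Potency and efficacy taken from primary-screen concentration-response curves.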
Potency is the fitted concentration of half-maximal effect.

Row | SMILES | Potency
1 | O=C(Nc1nnc(-c2ccco2)o1)c1cc(-c2ccccc2)nc2ccccc12 | 10.5 µM (active)
2 | OCC(O)C(O)C(O)CO (stereo not given) | inactive
3 | Nc1nc(=O)n([C@H]2C[C@H](O)[C@@H](CO)O2)cc1F | inactive
4 | C[C@H]1[C@@H](OC(=O)CCC(=O)O)O[C@@H]2O[C@@]3(C)CC[C@@H]4[C@H](C)CC[C@@H]1[C@@]24OO3 | 4.18 µM (active)
5 | Cc1cnc(Nc2ccc(CN3CCOCC3)cc2)nc1Nc1cccc(S(=O)(=O)NC(C)(C)C)c1 | 3.72 µM (active)
6 | OC[C@@H](O)[C@@H](O)[C@H](O)[C@@H](O)CO | inactive
7 | C=C(C)[C@@H]1CC[C@]2(C(=O)O)CC[C@]3(C)[C@H](CC[C@@H]4[C@@]5(C)CC[C@H](O)C(C)(C)[C@@H]5CC[C@]43C)[C@@H]12 | inactive
8 | CC(C)C[C@H](NC(=O)[C@@H](NC(=O)c1cccc(-c2ccccc2)n1)[C@@H](C)O)B(O)O | 0.0743 µM (active)
9 | CCN(C(=O)c1c(O)c2c(Cl)cccc2n(C)c1=O)c1ccccc1 | inactive
10 | CCS(=O)(=O)Nc1ccc2[nH]c(O)c(C(=Nc3ccc(CN4CCCCC4)cc3)c3ccccc3)c2c1 | 0.118 µM (active)
11 | c1coc(CNc2ncnc3nc[nH]c23)c1 | inactive
12 | CCOc1cc2c(c(F)c1OCC)C(=N)N(CC(=O)c1cc(N3CCOCC3)c(OC)c(C(C)(C)C)c1)C2 | 4.69 µM (active)
13 | CC[C@H]1OC(=O)[C@H](C)[C@@H](O[C@H]2C[C@@](C)(OC)[C@@H](O)[C@H](C)O2)[C@H](C)[C@@H](O[C@@H]2O[C@@H](C)C[C@H](N(C)C)[C@@H]2O)[C@](C)(O)C[C@@H](C)C(=O)[C@H](C)[C@@H](O)[C@]1(C)O | inactive
14 | CC(=O)O[C@H]1C[C@@H]2CC[C@H]3[C@H]4C[C@H]([N+]5(C)CCCCC5)[C@@H](OC(C)=O)[C@@]4(C)CC[C@@H]3[C@@]2(C)C[C@H]1N1CCCCC1 | inactive
15 | CC(C)(O)[C@H]1CC[C@@](C)([C@H]2[C@@H](O)C[C@@]3(C)[C@@H]4C[C@H](O[C@@H]5O[C@H](CO)[C@@H](O)[C@H](O)[C@@H]5O)[C@H]5C(C)(C)[C@@H](O[C@@H]6OC[C@@H](O)[C@H](O)[C@@H]6O)CC[C@@]56C[C@@]46CC[C@]23C)O1 | inactive
16 | Cn1cnc2c(F)c(Nc3ccc(Br)cc3F)c(C(=O)NOCCO)cc21 | inactive
17 | O=S(=O)(O)CCSSCCS(=O)(=O)O | 23.5 µM (active)
18 | C[C@@]12C[C@@]3(O)O[C@@H](O1)[C@]1(COC(=O)c4ccccc4)[C@@H]3C[C@@]12O[C@@H]1O[C@H](CO)[C@@H](O)[C@H](O)[C@@H]1O | inactive

Test: qHTS of pediatric cancer cell lines to identify multiple opportunities for drug repurposing: Primary screen for LAN-5 cells (AID 1347100)
Conditions: LAN-5 neuroblastoma viability, CellTiter-Glo luminescence, 48 h; series mostly up to 46 µM
How it was run: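 Cells (500-1,000/well) in growth media were settled 5 h at 37 degrees C, then given compounds for 48 h. Viability was read as CellTiter-Glo luminescence. Primary runs used MIPE at 11 points (0.78 nM-46 µM) and NPC at 8 points (0.59 nM-46 µM); follow-ups used 11 points.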

Row | SMILES | Potency
19 | O=C(Nc1nnc(-c2ccco2)o1)c1cc(-c2ccccc2)nc2ccccc12 | 20.9 µM (active)
20 | OCC(O)C(O)C(O)CO (stereo not given) | inactive
21 | C[C@H]1[C@@H](OC(=O)CCC(=O)O)O[C@@H]2O[C@@]3(C)CC[C@@H]4[C@H](C)CC[C@@H]1[C@@]24OO3 | 3.32 µM (active)
22 | OC[C@@H](O)[C@@H](O)[C@H](O)[C@@H](O)CO | inactive
23 | C[C@H](NC(=O)C(C#N)=Cc1cccc(Br)n1)c1ccccc1 | 16.6 µM (active)
24 | COC(=O)[C@@H]1[C@H]2C[C@@H]3c4[nH]c5ccccc5c4CCN3C[C@@H]2CC[C@@H]1O | inactive
25 | C=C(C)[C@@H]1CC[C@]2(C(=O)O)CC[C@]3(C)[C@H](CC[C@@H]4[C@@]5(C)CC[C@H](O)C(C)(C)[C@@H]5CC[C@]43C)[C@@H]12 | inactive
26 | CC(C)C[C@H](NC(=O)[C@@H](NC(=O)c1cccc(-c2ccccc2)n1)[C@@H](C)O)B(O)O | 0.0332 µM (active)
27 | CCN(C(=O)c1c(O)c2c(Cl)cccc2n(C)c1=O)c1ccccc1 | inactive
28 | CC(C)(O)CC[C@@H](O)[C@](C)(O)[C@H]1CC[C@@]2(O)C3=CC(=O)[C@@H]4C[C@@H](O)[C@@H](O)C[C@]4(C)[C@@H]3CC[C@]12C | inactive
29 | CCS(=O)(=O)Nc1ccc2[nH]c(O)c(C(=Nc3ccc(CN4CCCCC4)cc3)c3ccccc3)c2c1 | 0.0372 µM (active)
30 | c1coc(CNc2ncnc3nc[nH]c23)c1 | inactive
31 | CCCCOc1ccc(C(=O)Nc2ccc(F)cc2F)cc1 | inactive
32 | CC[C@H]1OC(=O)[C@H](C)[C@@H](O[C@H]2C[C@@](C)(OC)[C@@H](O)[C@H](C)O2)[C@H](C)[C@@H](O[C@@H]2O[C@@H](C)C[C@H](N(C)C)[C@@H]2O)[C@](C)(O)C[C@@H](C)C(=O)[C@H](C)[C@@H](O)[C@]1(C)O | inactive
33 | CC(=O)O[C@H]1C[C@@H]2CC[C@H]3[C@H]4C[C@H]([N+]5(C)CCCCC5)[C@@H](OC(C)=O)[C@@]4(C)CC[C@@H]3[C@@]2(C)C[C@H]1N1CCCCC1 | inactive
34 | CC(C)(O)[C@H]1CC[C@@](C)([C@H]2[C@@H](O)C[C@@]3(C)[C@@H]4C[C@H](O[C@@H]5O[C@H](CO)[C@@H](O)[C@H](O)[C@@H]5O)[C@H]5C(C)(C)[C@@H](O[C@@H]6OC[C@@H](O)[C@H](O)[C@@H]6O)CC[C@@]56C[C@@]46CC[C@]23C)O1 | inactive
35 | CC(=CC(=O)Nc1ccccc1C(=O)O)c1ccc2ccccc2c1 | inactive
36 | C[C@H](NC(=O)[C@@H](O)c1cc(F)cc(F)c1)C(=O)N[C@@H]1C(=O)N(C)c2ccccc2-c2ccccc21 | inactive
37 | CON=C(C(=O)N[C@@H]1C(=O)N2C(C(=O)O)=C(CSC(=O)c3ccco3)CS[C@H]12)c1csc(N)n1 | inactive
38 | C[C@@]12C[C@@]3(O)O[C@@H](O1)[C@]1(COC(=O)c4ccccc4)[C@@H]3C[C@@]12O[C@@H]1O[C@H](CO)[C@@H](O)[C@H](O)[C@@H]1O | inactive
39 | Nc1ncn([C@@H]2O[C@H](CO)[C@@H](O)[C@@H]2O)c(=O)n1 | 5.26 µM (active)
40 | C[C@]12C=CC(=O)N[C@@H]1CC[C@H]1[C@H]3CC[C@@H](C(=O)Nc4cc(C(F)(F)F)ccc4C(F)(F)F)[C@@]3(C)CC[C@@H]12 | inactive
